Several values for one entry are separate records, joined by “and”; a condition that tells them apart may be missing. Equal entries are not always repeated. This is part of a sample that, as a whole, favours compounds with a hit. Of some 83,000 tested, about 20% had one in any assay.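 96-well plates, one dose, 48 hours. Percent growth reported; active if below 10.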 Activity calls are given as the source filed them.

In the assay the test system is HL-60(TB) leukemia. Description: NCI-60 one-dose screen, 48 h (100 = growth as untreated, 0 = no growth, -100 = all killed). To be noted: 10 µM unless noted.
As for `CCC(O)c1ccccc1` (centres undefined), the growth was 98.6% (inactive) and 77.4% (inactive).
With `Cc1nnc(/N=C2\NC(=O)/C(=C/c3ccc(N(C)C)cc3)S2)s1`, the growth was 99.6% (inactive).
Turning to `COc1ccc(/C=C/c2nc(Nc3ccc(Cl)cc3)c3ccccc3n2)cc1`, the growth is -11.3% (active).
For the compound `Nc1[nH][nH]c(=O)c1N=Nc1ccccc1`, the growth was 98.6% (inactive) and 102% (inactive).
Next, `O=S(=O)(Nc1ccc(F)c(Cl)c1)c1ccc(-c2cnc(C3CC3)o2)cc1`: 8.62% (active); `C=CCCCOC1[C@H](OCc2ccccc2)C(OCc2ccccc2)C(OC)O[C@@H]1CNC(=O)c1cccc(I)c1` (some centres undefined): 55.1% (inactive).
Consider `Nc1nc(SC/C=C/CCl)c2[nH]cnc2n1`, for which the growth was 97.8% (inactive) and 103% (inactive).
Take `O=C(Cc1ccc(/C=C/C(=O)c2ncc[nH]2)cc1)Nc1ccc(C(F)(F)F)cc1`: the growth was -5.94% (active).
To `C=CC[N+]1(CC)CCN=C1CCCCCCCCCCCCCCCCC` (centres undefined) belongs -59.5% (active).
As to `Cc1cc2c(F)c(Oc3ncnc(Nc4ccc(N5C[C@@H](C)N[C@@H](C)C5)cc4)c3C#N)cc(F)c2[nH]1`, the growth was -54.6% (active).
With `Nc1nc(Nc2cc(Cl)cc(Cl)c2)nn1S(=O)(=O)c1ccc2ccccc2c1`, the growth was 88.6% (inactive).
Next, `CS(=O)(=O)c1ccc(-c2cc(-c3nnc(SCC(=O)Nc4ccc(C(=O)/C=C/c5ccc(Cl)cc5)cc4)n3-c3ccccc3)c3ccccc3n2)cc1`: 98.9% (inactive).
To `CCCCN1C(=O)/C(=c2\sc3n(c2=O)C2C(NN=3)N(CC)C(=O)N2CC)c2ccccc21` (centres undefined) belongs -52.2% (active); to `O=[N+]([O-])c1ccc2c(c1)Cc1cc(F)ccc1-2`, 114% (inactive).
For `COC(=O)c1ccccc1Br`, the growth is 76.5% (inactive).
For the compound `CCCCN(CCCC)CCCOC(=O)c1ccc(N)cc1`, the growth was 76.4% (inactive).
Next, `O=C(/C(=C/c1ccc([N+](=O)[O-])cc1)SCc1ccc(F)cc1)c1ccc(Cl)cc1`: 64.2% (inactive); `O=C(/C=C/c1ccccc1)c1cccc(O)c1`: 72.1% (inactive).
For `O=C(Cc1ccccc1)Nc1nc(O)c(/C=C2\C(=O)C=Cc3ccccc32)s1`, the growth was 103% (inactive).
Turning to `CC[C@H](Nc1ncnc2nc[nH]c12)c1nc2cccc(NCc3ccc(C(=O)NO)o3)c2c(=O)n1-c1ccccc1`, the growth was 81.4% (inactive).
Turning to `O=C(Nc1ccc(F)cc1F)c1cc(F)ccc1O`, the growth was -25.4% (active).
With `CCCCCCCCCCCCCCCCC(C(=O)O)C(O)(CC(=O)O)C(=O)O` (centres undefined), the growth was 94.6% (inactive) and -8.25% (active).
For the compound `CCOC(=O)C1=C(N)Oc2c(sc3c(CC)cccc23)C1c1ccc(F)cc1` (centres undefined), the growth is 23.7% (inactive).
Next, `COc1cc(-c2nnc(-c3c(-c4ccc(F)cc4)nc4ccccn34)o2)cc(OC)c1OC`: 102% (inactive).
With `COc1cc(/C=C/C(=O)c2c(C)n([O-])c3ccccc3[n+]2=O)cc(OC)c1OC`, the growth was -10.8% (active).
Take `COc1cc(-c2cc(-c3cc4c([nH]c5ccccc54)c(-c4cc(OC)c(OC)c(OC)c4)n3)cc(-c3ccccc3)n2)cc(OC)c1OC`: the growth was 30.9% (inactive).
`N#Cc1c(-c2ccc(Cl)cc2)c(C#N)c2c(C#N)c(N)nn2c1N`: the growth was 85.8% (inactive).
As for `N#CCSc1nnc2n(Cc3ccccc3)c(=O)c3c4c(sc3n12)CCCC4`, the growth is 81.7% (inactive).
For the compound `COc1cc(NC(=O)Nc2cnc(Nc3ccc(N4CCOCC4)cc3)nc2Oc2cccc(OC)c2)cc(OC)c1`, the growth was 22.8% (inactive).
`Clc1ccc(CNc2c3ccccc3nc3ccccc23)cc1`: the growth was 44.7% (inactive).
As for `NS(=O)(=O)c1ccc(-n2ncc(NC(=O)Nc3ccc(S(=O)(=O)Nc4nccs4)cc3)c2-c2ccccc2)cc1`, the growth was 92.5% (inactive).
On to `Cc1cc(=O)[nH]c(O)c1C#N`, for which the growth was 109% (inactive) and 137% (inactive).
On to `C=C1C(=O)O[C@H]2[C@H]1CC/C(COC(=O)CCC(=O)NCCOCCOCC(=O)Nc1ccc(OC)c(C(N)=O)c1O)=C\CC[C@@]1(C)O[C@@H]21`, for which the growth is 65.3% (inactive).
To `O=C(Nc1ccccc1)Nc1cccc(-n2cc(-c3ccncc3)c(-c3ccc(O)c(Cl)c3)n2)c1` belongs 37.5% (inactive).
For `N[C@H]1CN(C(=O)c2cc3cc(Br)c(F)c(F)c3[nH]2)C[C@@H]1O`, the growth is 98.5% (inactive).
Take `CC(=O)c1c(C)c2cnc(Nc3ccc(N4CCNCC4)cn3)nc2n(C2CCCC2)c1=O`: the growth was 21.8% (inactive).
As to `O=C1/C(=C/c2ccc(Cl)c(Cl)c2)CN(C(=O)C(Cl)Cl)C/C1=C\c1ccc(Cl)c(Cl)c1`, the growth was -15.2% (active).
As for `COc1ccc(C(c2cc(OC)c(OC)c(OC)c2)N2CCN(c3ccccc3)CC2)cc1` (centres undefined), the growth was 67.1% (inactive).
Regarding `CCOc1ccccc1/C=N/N1CCCCCC1`, the growth was 99.1% (inactive).

The values are drawn from PubChem BioAssay (NCI).
